The entries come from a sample that favours hits as a whole.
FBPA Giardia inh: Giardia lamblia aldolase inhibition; AID 2451; Potency, µM (highest dose often 59.6 µM), for the others: at the top dose activity, negative = inhibition, hits mostly inhibitors; A8B2U2; 0.71% of 290,000 active; purified Giardia FBPA; further: potency means the concentration at half of the fitted maximal effect; on the % scale 0 is the no-effect control and ±100 the full control effect; nearly all actives have a fitted effect of over 55% in size
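Giardia FBPA (40 nM reagent) was preincubated 10 min at RT with compound (up to 57.5 uM final), then substrate plus GAPDH/TPI/NAD/arsenate coupling system with diaphorase/resazurin was added; resorufin fluorescence (525/598 nm) was read after 20 min.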
Tb PYK inh: inhibitors of Trypanosoma brucei pyruvate kinase. Q57TT1. TbPYK enzyme, Kinase-Glo Plus ATP luminescence, 45 min. Potency, µM (highest dose often 76.8 µM), for the others: at the top dose activity, negative = inhibition, hits mostly inhibitors. 0.12% of 410,000 active. AID 624173; further: potency means the concentration at half of the fitted maximal effect; on the % scale 0 is the no-effect control and ±100 the full control effect; nearly all actives have a fitted effect of over 50% in size
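Enzyme and substrate buffer are dispensed first and compound is pin-transferred. ADP at 130 uM final then starts the reaction, which runs 45 min at room temperature. Detection reagent is added for 10 min before luminescence is imaged.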
LmPK inh: inhibitors of Leishmania mexicana pyruvate kinase; Q27686; 0.37% of 290,000 active; Potency, µM (doses to about 57.5 µM), inactives show at the top dose activity change, negative = inhibition, actives largely listed as inhibitors; purified LmPK, Kinase-Glo ATP luminescence, 1 h; further: potency means the concentration at half of the fitted maximal effect; on the % scale 0 is the no-effect control and ±100 the full control effect
Target sequence (Q27686 whole entry, looked up): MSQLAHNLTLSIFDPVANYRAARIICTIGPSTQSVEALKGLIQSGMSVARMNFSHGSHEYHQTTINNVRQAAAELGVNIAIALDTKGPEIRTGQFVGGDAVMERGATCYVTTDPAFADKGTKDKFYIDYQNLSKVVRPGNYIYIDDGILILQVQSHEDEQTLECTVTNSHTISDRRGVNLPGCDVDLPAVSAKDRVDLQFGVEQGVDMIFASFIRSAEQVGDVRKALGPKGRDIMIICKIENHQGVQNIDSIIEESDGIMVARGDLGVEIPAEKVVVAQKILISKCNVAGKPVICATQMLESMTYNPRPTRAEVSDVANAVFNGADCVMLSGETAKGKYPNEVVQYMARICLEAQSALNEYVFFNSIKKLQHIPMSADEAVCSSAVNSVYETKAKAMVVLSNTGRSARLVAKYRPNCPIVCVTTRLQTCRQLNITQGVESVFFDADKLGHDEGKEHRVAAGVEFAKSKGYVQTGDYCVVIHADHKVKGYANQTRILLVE
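Purified LmPK (0.1 nM) with 0.5 mM PEP and 0.1 mM ADP in imidazole buffer pH 7.2 with MgCl2/KCl, 1 h at room temperature. ATP formed was read by luciferase luminescence and normalized to no-enzyme and uninhibited controls.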
RE007 growth inh: less growth of the S. pombe RE007 Vpr strain | S. pombe RE007 Vpr strain, BacTiter-Glo ATP luminescence, 24 h | Potency, µM (titrated, usually from 92.2 µM), inactives show top-dose activity change, negative = less growth, actives largely listed as inhibitors | 0.21% of 360,000 active; active means well fitted falling curve with a large enough effect; inconclusive means small, poorly fitted or top-dose-only effect; inactive means no such curve, though single readings can be large or run the other way; further: potency means the concentration at half of the fitted maximal effect; on the % scale 0 is the no-effect control and ±100 the full control effect; nearly all actives have a fitted effect of over 50% in size
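Fission yeast RE007 carrying one integrated HIV-1 vpr copy, seeded at OD 0.01 in PMG+AL medium with 23 nL pinned compound. Grown 24 h at 30 degrees; viability read by BacTiter-Glo luminescence after 5 min.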
Shiga toxin inh: Shiga toxin inhibition. Vero cells, Shiga toxin protein synthesis inhibition reporter. 9.2% of 290,000 active. inhibition, % at 38.7 µM; in the data active means inhibition mostly above about 28%, no sharp cut-off; inactive means mostly below about 43%; further: 0% is about no effect
Cycloheximide cs: affects cycloheximide protein synthesis inhibition readout, counter-screen | cell reporter, cycloheximide protein synthesis inhibition counterscreen | max response, % | 12% of 300,000 active; in the data active means max response mostly above about 13%, no sharp cut-off; inactive means mostly below about 14%; further: read at 38.3 µM for the half of the compounds with a filed dose; 0% is about no effect
* = called active by the depositor; ? = inconclusive; . = no result given; [ ] = remark or other dose. Unless noted, the call rests on the fitted dose curve; in most records, active means well fitted curve in the direction sought with a large enough effect; inconclusive means small, poorly fitted or top-dose-only effect, or another doubt; inactive means no such curve, though single readings can be large; an effect the other way counts as inactive or inconclusive.

SMILES | FBPA Giardia inh | Tb PYK inh | LmPK inh | RE007 growth inh | Shiga toxin inh | Cycloheximide cs
OCCNc1ncnc2c1ncn2[C@H]1CN(Cc2ccco2)C[C@@H](CO)O1 | . | 4% | . | 20%[18.4 µM] | . | .
CC1CCN(S(=O)(=O)c2ccc3c(ccn3CC(=O)NCc3ccccc3F)c2)CC1 | . | 1% | . | . | . | .
CC(C)(C)c1ccc(C(=O)Nc2cccc([N+](=O)[O-])c2)cc1 | -22% | 3% | 2% | -10% | 96* | 86*
NCCCC(O)(P(=O)(O)O)P(=O)(O)O | 0% | 2% | . | . | 10 | -4
CC(C)CNC(=O)c1oc2ccccc2c1COc1ccccc1 | -2% | -6% | -1% | -17% | -12 | -5
CC(=Nc1ccc(C)c(C)c1)C1=C(O)CSC1=O | 1% | -12% | 0% | ? | 45 | 23*
CCOC(=O)CSc1nc2c(sc3ccccc32)c(=O)n1CCc1ccccc1 | . | 2% | . | . | . | .
CCOC(=O)N1CCN(Cc2nc3cc(NC(=O)C(C)C)ccc3n2C(C)C)CC1 | . | -5% | . | . | . | .
CN(C)C(=O)On1c(-c2ccccc2)nc2ccc(Cl)cc21 | -17% | -6% | -1% | -2% | 28 | 39
CCOC(=O)C1CCN(C(=O)CCC2CCCC2)CC1 | 21% | -4% | -1% | -10% | 22 | 3
CCCCN1C(=O)/C(=C2\SC(N3CCCCC3)=NC2=O)c2ccccc21 | -7% | 1% | -12% | 28% | 57* | 26*
O=C1CC(NS(=O)(=O)c2cccnc2)CN1c1ccc(Cl)cc1 (centres undefined) | . | 1% | . | -17% | . | .
Cc1cc(C)c2nc(NC(=O)c3ccc(OCC4CCCO4)cc3)sc2c1 (centres undefined) | 1% | 0% | 0% | -7% | 65* | 31*
CC(=O)Nc1ccc2nc(NC(=O)COc3ccccc3Cl)sc2c1 | 0% | -1% | -3% | 52% | 43* | 26*
CCN(CC)CCOC(=O)c1cccnc1 | . | 2% | . | . | . | .
CCCc1cc(=O)[nH]c(Nc2ccc3c(c2)OCCO3)n1 | 5% | -6% | 1% | 14% | 42* | 36*
COc1ccc2oc(C(=O)N(C)CCOc3ccccc3)c(C)c2c1 | . | -7% | -11% | 16% | 83* | 38*
C/C(=N\NC(=O)CSc1nc(C)cc(C)n1)c1ccc2c(c1)OCCO2 | 0% | -7% | 5%[11.5 µM] | 27% | 84* | 38*
c1ccc2c(c1)nnn2-c1ncnc2sc3c(c12)CCCC3 | 13% | -4% | -2% | -8% | 28 | 14*
Cc1ccc(N=Cc2cccc(O)c2O)c(C)c1 | ? | . | -25% | . | 37* | 25
CCOc1ccc(CCNC(=O)CCn2c(=O)c3cccn3c3ccc(F)cc32)cc1OCC | . | 17% | . | . | . | .
COc1cc(C2Nc3ccccc3C(=O)N2c2ccc3c(c2)OCCO3)ccc1OCC(C)C (centres undefined) | -12% | -5% | -12% | -25% | 61* | 31*
COc1ccccc1NC(=O)C(C)Sc1nnc2ccc3ccccc3n12 (centres undefined) | . | -11% | . | . | . | .
O=C1CCCCC1C(=O)c1cn(-c2ccc(Cl)c(Cl)c2)nn1 (centres undefined) | 0% | 1% | -2% | -5% | 16 | 11
CN(C)CCCN(C(=O)c1ccc(S(=O)(=O)N2CCc3ccccc32)cc1)c1nc2ccc(Cl)cc2s1 | . | 0% | -8% | -5% | -16 | 10
NC(CO)(CO)COCc1ccccc1 | 0% | -2% | 0% | -10% | -13 | 0
COc1ccc(NC(=O)CCOc2ccccc2)c(OC)c1 | 2% | 6% | 0% | -17% | 32 | 20*
O=c1c2cc(-c3ccccc3)sc2ncn1-n1cccc1 | 2% | 0% | -1% | 2% | 79* | 39*
CC(=O)Nc1ccc2c(c1)ncn2C1CCCCC1 | . | 4% | . | 6% | . | .
CC(C)OC(=O)NCCOC(=O)Nc1ccc(Cl)cc1 | -2% | 5% | 5% | 1% | 24 | 5
